According to PubChem BioAssay (NCATS):
Values joined by “and” are separate entries in the source; they are usually repeats but may differ in a detail not shown here. Equal entries are not always repeated. Records with an inconclusive call do not appear. A number with no mark means an inactive call. Active and inactive are the calls of the source. Calls come from the whole dose curve; as a rule, active = well fitted curve in the direction sought with a large enough effect; inconclusive = small, poorly fitted or top-dose-only effect, or another doubt; inactive = no such curve, though single readings can be large; an effect the other way counts as inactive or inconclusive.

Columns and labels:
[1] = Viability qHTS for spleen associated tyrosine kinase inhibitor (SYKi) naive MV4-11 cells (AID 1963823); conditions: MV4-11 AML viability, CellTiter-Glo luminescence, 72 h; series mostly up to 45 µM; note: nearly all actives have a fitted effect of over 40% in size
Outline: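 In this viability screen, compounds acted on SYK inhibitor naive MV4-11 cells for three days (72 hr, 37 C). Remaining viable cells were measured by CellTiter-Glo luminescence following a 10 min room-temperature development.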

[2] = Viability qHTS for spleen associated tyrosine kinase inhibitor (SYKi) drug resistant MV4-11 cells (AID 1963824); conditions: SYKi-resistant MV4-11 viability, CellTiter-Glo, 72 h; series mostly up to 45 µM; note: nearly all actives have a fitted effect of over 35% in size
Outline: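 SYK-inhibitor-resistant MV4-11 AML cells were seeded at 500 per well onto compound and cultured 72 hours (37 °C, 5% CO2). CellTiter-Glo was then added, and after 10 min at room temperature, luminescence gave viability.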

[3] = Quantitative highthroughput screen to assess conditional lethalithy of P12 Ichikawa cells grown in Human Plasma-Like Medium with dialyzed fetal bovine serum (HPLM+ds) (AID 1963879); conditions: ATP luminescence, 48 h; Potency: viability; series mostly up to 45.8 µM; note: nearly all actives have a fitted effect of over 35% in size
Outline: (§1)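 Each medium arm—HPLM with 10% dialyzed FBS, or RPMI1640 with 5 mM glucose and 10% untreated or dialyzed FBS—was screened against an 11-point, 3-fold compound titration for 48 h at 37 °C, with CellTiter-Glo luminescence as endpoint.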

[4] = Quantitative highthroughput screen to assess conditional lethalithy of P12 Ichikawa cells grown in RPMI1640 with untreated serum (RPMI+s) (AID 1963881); conditions: ATP luminescence, 48 h; Potency: viability; series mostly up to 45.8 µM; note: nearly all actives have a fitted effect of over 35% in size;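 for Viability: 100% = DMSO wells and 0% = empty wells without cells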
Outline: as §1

[5] = Quantitative highthroughput screen to assess conditional lethalithy of SEM cells grown in Human Plasma-Like Medium with dialyzed fetal bovine serum (HPLM+ds) (AID 1963882); conditions: SEM B-ALL cells in HPLM+ds, CellTiter-Glo viability, 48 h; series mostly up to 45.8 µM; note: nearly all actives have a fitted effect of over 35% in size
Outline: as §1

[6] = Quantitative highthroughput screen to assess conditional lethalithy of SEM cells grown in RPMI1640 with dialyzed fetal bovine serum (RPMI+ds) (AID 1963884); conditions: SEM B-ALL cells, RPMI+dialyzed FBS, CellTiter-Glo viability, 48 h; series mostly up to 45.8 µM; note: nearly all actives have a fitted effect of over 35% in size
Outline: as §1

[7] = Cellular viability qHTS for adrenocortical cancer (ACC) cell line SW-13 (AID 1963989); conditions: SW-13 ACC cells viability, CellTiter-Glo, 48 h; activity (max response): stronger effect = lower value; note: nearly all actives have a fitted effect of over 65% in size;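 for activity (max response): cells grown in serum-free medium with ITS supplement; % is set by controls: 0 for no effect and ±100 for the full control effect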
Outline: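 SW-13 cells in ITS-supplemented serum-free DMEM were plated overnight, then exposed for 48 h at 37C to compound titrations (up to 46 uM final). Viability was read by CellTiter-Glo luminescence; four-parameter logistic fits gave IC50 and efficacy.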

[8] = Cellular viability qHTS for adrenocortical cancer (ACC) cell line NCI-H295R (AID 1963990); conditions: CellTiter-Glo ATP luminescence, 48 h; series mostly up to 46.1 µM; note: nearly all actives have a fitted effect of over 60% in size
Outline: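 Luminescent ATP read-out (CellTiter-Glo, 20 min RT) after 48 h drug exposure of NCI-H295R cells; a titration up to 46 uM final. Data normalized to doxorubicin (100% inhibition) and DMSO (0%); 4-parameter fit gives IC50, max response.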

[9] = Quantitative highthroughput screen to assess conditional lethalithy of P12 Ichikawa cells grown in RPMI1640 with dialyzed fetal bovine serum (RPMI+ds) (AID 1963880); conditions: ATP luminescence, 48 h; Potency: P12-Ichikawa viability; series mostly up to 45.8 µM; note: nearly all actives have a fitted effect of over 35% in size
Outline: as §1

[10] = Quantitative highthroughput screen to assess conditional lethalithy of SEM cells grown in RPMI1640 with unreated serum (RPMI+s) (AID 1963883); conditions: SEM B-ALL cells, CellTiter-Glo viability, 48 h; series mostly up to 45.8 µM; note: nearly all actives have a fitted effect of over 35% in size
Outline: as §1
Potency is the fitted concentration of half-maximal effect.

Q: Which Potency [1] does the source give for CN1CCCN(C(=O)c2cccc(-c3ccc(C=C4C(=O)Nc5ccc(Cl)cc54)o3)c2)CC1 here?
A: The Potency was 0.517 µM (active).

Q: What about the Potency [2] of the same molecule?
A: Its Potency is 0.461 µM (active).

Q: And the Potency [3]?
A: Its Potency is 2.96 µM (active).

Q: What about the Potency [4] of the same molecule?
A: The Potency was 5.9 µM (active).

Q: And the Potency [5]?
A: The Potency was 5.9 µM (active).

Q: What about the Potency [6] of the same molecule?
A: The Potency was 1.87 µM (active).

Q: Which Potency [1] does the source give for COc1ccc(CCN(C)CCCOc2ccc(S(=O)(=O)c3[nH]c4ccccc4c3C(C)C)cc2)cc1OC here?
A: The Potency was 7.42 µM (active).

Q: And the Potency [2]?
A: The Potency was 6.61 µM (active).

Q: And the Potency [3]?
A: Its Potency is “inactive”.

Q: What about the Potency [7] of the same molecule?
A: Its Potency is 28.2 µM (active).

Q: And the Potency [8]?
A: The Potency was 11.2 µM (active).

Q: Which results are given for CN(Cc1cnc2nc(N)nc(N)c2n1)c1ccc(C(=O)N[C@@H](CCC(=O)O)C(=O)O)cc1?
A: Potency [1]: 10.6 nM (active) and 37.2 nM (active); Potency [2]: 10.6 nM (active) and 46.8 nM (active); Potency [3]: 0.0662 µM (active); Potency [9]: 0.105 µM (active); Potency [5]: 0.132 µM (active); Potency [10]: 1.05 µM (active); Potency [6]: 0.0833 µM (active); Potency [8]: 13 nM (active) and 316 nM (active)

Q: For CN(C)CCc1c[nH]c2ccc(CS(=O)(=O)N3CCCC3)cc12, which Potency [1] is on record?
A: The Potency was “inactive”.

Q: What about the Potency [2] of the same molecule?
A: The Potency was “inactive”.

Q: And the Potency [4]?
A: Its Potency is “inactive”.

Q: What about the Potency [5] of the same molecule?
A: The Potency was “inactive”.

Q: And the Potency [10]?
A: The Potency was 5.9 µM (active).

Q: And the Potency [6]?
A: Its Potency is 14.8 µM (active).

Q: And the Potency [8]?
A: The Potency was “inactive”.

Q: With c1ccc(-c2oc3ncnc(NC[C@@H]4CCCO4)c3c2-c2ccccc2)cc1 as the molecule, how does the Potency [1] read?
A: Its Potency is 9.2 µM (active).

Q: And the Potency [2]?
A: The Potency was 13 µM (active).

Q: What about the Potency [5] of the same molecule?
A: The Potency was “inactive”.

Q: With CCn1cc(-c2ccnc3[nH]c(-c4cccc(CN(C)C)c4)cc23)c(-c2ccc(NC(=O)N(C)C)cc2)n1 as the molecule, how does the Potency [1] read?
A: Its Potency is 103 nM (active) and 83.3 nM (active).

Q: What about the Potency [2] of the same molecule?
A: Its Potency is 282 nM (active) and 235 nM (active).

Q: What about the Potency [3] of the same molecule?
A: The Potency was 0.0662 µM (active).

Q: What about the Potency [4] of the same molecule?
A: The Potency was 0.0833 µM (active).

Q: And the Potency [5]?
A: The Potency was 0.0743 µM (active).

Q: And the Potency [10]?
A: Its Potency is 0.0469 µM (active).

Q: And the Potency [6]?
A: Its Potency is 0.059 µM (active).

Q: What about the Potency [7] of the same molecule?
A: Its Potency is 17.8 µM (active).

Q: And the Potency [8]?
A: Its Potency is 12.6 µM (active).

Q: For COc1ccc(S(=O)(=O)Nc2cccnc2Nc2ccc(O)cc2)cc1, which Potency [1] is on record?
A: Its Potency is 0.934 µM (active).

Q: What about the Potency [2] of the same molecule?
A: The Potency was 0.833 µM (active).

Q: And the Potency [3]?
A: Its Potency is 3.32 µM (active).

Q: What about the Potency [4] of the same molecule?
A: Its Potency is 3.32 µM (active).

Q: What about the Potency [5] of the same molecule?
A: Its Potency is 2.35 µM (active).

Q: And the Potency [7]?
A: The Potency was 3.16 µM (active).

Q: What does the source list for Cc1cc(C(C)(C)C)c(O)c(C)c1CC1=NCCN1?
A: Potency [1]: inactive; Potency [2]: inactive; Potency [3]: 8.33 µM (active); Potency [4]: 10.5 µM (active); activity (max response) [7]: -5.66% and -4.23%; Potency [8]: inactive

Q: For NC(=NCCCCCCN=C(N)N=C(N)Nc1ccc(Cl)cc1)N=C(N)Nc1ccc(Cl)cc1, which Potency [1] is on record?
A: Its Potency is 2.35 µM (active).

Q: And the Potency [2]?
A: Its Potency is 2.63 µM (active).

Q: What about the Potency [3] of the same molecule?
A: The Potency was “inactive”.

Q: And the Potency [4]?
A: Its Potency is 20.9 µM (active).

Q: What about the Potency [7] of the same molecule?
A: Its Potency is 3.98 µM (active).

Q: What about the Potency [8] of the same molecule?
A: Its Potency is 17.8 µM (active).

Q: For COc1ccc2cc3[n+](cc2c1OC)CCc1cc2c(cc1-3)OCO2, which Potency [1] is on record?
A: The Potency was 4.22 µM (active) and 1.48 µM (active).

Q: What about the Potency [2] of the same molecule?
A: The Potency was 1.68 µM (active) and 934 nM (active).

Q: What about the Potency [3] of the same molecule?
A: Its Potency is 18.7 µM (active).

Q: And the Potency [4]?
A: Its Potency is 18.7 µM (active).

Q: And the Potency [10]?
A: The Potency was 20.9 µM (active).

Q: And the Potency [6]?
A: Its Potency is 18.7 µM (active).

Q: And the Potency [7]?
A: The Potency was 10.3 µM (active) and 8.91 µM (active).

Q: And the Potency [8]?
A: The Potency was “inactive”.

Q: With C[C@@H]1CC(=O)NN=C1c1ccc(NN=C(C#N)C#N)cc1 as the molecule, how does the Potency [1] read?
A: The Potency was 13.3 µM (active).

Q: And the Potency [2]?
A: The Potency was 15 µM (active).

Q: And the Potency [9]?
A: The Potency was 26.4 µM (active).

Q: And the Potency [5]?
A: Its Potency is 18.7 µM (active).

Q: What about the Potency [6] of the same molecule?
A: The Potency was 16.6 µM (active).

Q: And the activity (max response) [7]?
A: Its activity (max response) is -17.4% and 2.94% and -32.7%.

Q: What about the Potency [8] of the same molecule?
A: The Potency was “inactive”.

Q: Which results are given for CN(C)CCCN1c2ccccc2CCc2ccc(Cl)cc21?
A: Potency [1]: 16.6 µM (active); Potency [2]: 10.6 µM (active) and 14.8 µM (active); Potency [3]: inactive; Potency [8]: 25.1 µM (active)

Q: With COc1cc2c(cc1Cc1cccc(Cl)c1F)c(=O)c(C(=O)O)cn2[C@H](CO)C(C)C as the molecule, how does the Potency [1] read?
A: The Potency was 5.9 µM (active).

Q: And the Potency [2]?
A: Its Potency is 7.42 µM (active).

Q: What about the Potency [3] of the same molecule?
A: The Potency was 26.4 µM (active).

Q: And the Potency [4]?
A: The Potency was 16.6 µM (active).

Q: And the Potency [8]?
A: Its Potency is 25.1 µM (active).

Q: Which results are given for C[C@@]1(C(=O)Nc2ccc(F)nc2)CCCN1c1nc(Nc2cc(C3CC3)[nH]n2)c2cccn2n1?
A: Potency [1]: 1.46 µM (active); Potency [2]: 1.84 µM (active); Potency [3]: 2.96 µM (active); Potency [4]: 2.96 µM (active); Potency [5]: 4.18 µM (active); Potency [6]: 3.32 µM (active); Potency [8]: 0.199 µM (active)

Q: Which results are given for CCCC1OC2C[C@@H]3[C@H]4CCC5=CC(=O)C=C[C@]5(C)[C@H]4C(O)C[C@]3(C)[C@]2(C(=O)CO)O1 (some centres undefined)?
A: Potency [1]: 16.6 µM (active); Potency [2]: 7.42 µM (active); Potency [9]: 0.0132 µM (active); Potency [6]: 0.132 µM (active); activity (max response) [7]: -12.3%; Potency [8]: inactive

Q: Which Potency [1] does the source give for C[C@]1(CO)CN(c2cc(C(=O)Nc3ccc4c(c3)-c3c(c(C(N)=O)nn3-c3ccc(F)cc3)CC4)c(Cl)cn2)C[C@@]1(C)CO here?
A: The Potency was 3.66 µM (active).

Q: What about the Potency [2] of the same molecule?
A: The Potency was 2.91 µM (active).

Q: And the Potency [3]?
A: The Potency was 16.6 µM (active).

Q: And the Potency [4]?
A: The Potency was 16.6 µM (active).

Q: What about the Potency [5] of the same molecule?
A: The Potency was 18.7 µM (active).

Q: And the Potency [6]?
A: The Potency was 18.7 µM (active).
